Measurements published in PubChem BioAssay (NCATS).
Results filed as inconclusive are left out. Calls of active or inactive are those of the source. Calls come from the whole dose curve; as a rule, active = well fitted inhibition curve with a large enough effect; inconclusive = small, poorly fitted or top-dose-only effect; inactive = flat fitted curve, though single readings scatter.

Legend:
Experiment in all cases: qHTS profiling for inhibitors of Plasmodium falciparum proliferation (AID 504749); note: nearly all actives have a fitted effect of over 60% in size
Settings in all cases: P. falciparum in erythrocytes, SYBR Green DNA, 72 h; series mostly up to 28.7 µM
[1] = test system: ATS95
Summary of the method: (§1)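 Three-day growth assay of blood-stage parasites in erythrocytes (0.3% parasitemia, 2.5% hematocrit) at 37 C, 5% CO2, quantified by SYBR Green DNA staining after overnight detergent lysis.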

[2] = test system: C2A
Summary of the method: as §1

[3] = test system: CP211
Summary of the method: as §1

[4] = test system: CP215
Summary of the method: as §1

[5] = test system: CP217
Summary of the method: as §1

[6] = test system: CP250
Summary of the method: as §1

[7] = test system: CP252
Summary of the method: as §1

[8] = test system: CP256
Summary of the method: as §1

[9] = test system: CP262
Summary of the method: as §1

[10] = test system: CP265
Summary of the method: as §1

[11] = test system: CP268
Summary of the method: as §1

[12] = test system: CP269
Summary of the method: as §1

[13] = test system: CP325
Summary of the method: as §1

[14] = test system: CP329
Summary of the method: as §1

[15] = test system: ECU
Summary of the method: as §1

[16] = test system: FAB9
Summary of the method: as §1

[17] = test system: P93_24
Summary of the method: as §1

[18] = test system: PAD
Summary of the method: as §1

[19] = test system: PC26
Summary of the method: as §1

[20] = test system: SC27B
Summary of the method: as §1

Measured: Potency

Oc1ccc(/C=C\c2cc(O)cc(O)c2)cc1
inactive: [1] | [2] | [3] | [4] | [5] | [6] | [7] | [8] | [9] | [10] | [11] | [12] | [13] | [14] | [15] | [16] | [17] | [18] | [19] | [20]
